TEAD-YAP inh – TEAD-YAP interaction inhibition | 640,000 tested, 1.4% active | inhibition, % at 9.12 µM | AID 1259422 | HEK-TIYL cells, TEAD-Gal4/YAP UAS-luciferase luminescence; in the data active means inhibition above about 32%
GPR151 activ – activators of human GPR151 | Q8TDV0 | PathHunter beta-arrestin GPR151 cells, luminescence | activation, % at 11.2 µM | 650,000 tested, 1% active; in the data active means activation above about 4.9%
MITF primary – inhibitors of human MITF | AlphaScreen MITF homodimerization, bead proximity signal | inhibition, % at 2.6 µM | 650,000 tested, 0.91% active | AID 1259374; in the data active means inhibition above about 50%
Target sequence (O75030 whole entry, looked up): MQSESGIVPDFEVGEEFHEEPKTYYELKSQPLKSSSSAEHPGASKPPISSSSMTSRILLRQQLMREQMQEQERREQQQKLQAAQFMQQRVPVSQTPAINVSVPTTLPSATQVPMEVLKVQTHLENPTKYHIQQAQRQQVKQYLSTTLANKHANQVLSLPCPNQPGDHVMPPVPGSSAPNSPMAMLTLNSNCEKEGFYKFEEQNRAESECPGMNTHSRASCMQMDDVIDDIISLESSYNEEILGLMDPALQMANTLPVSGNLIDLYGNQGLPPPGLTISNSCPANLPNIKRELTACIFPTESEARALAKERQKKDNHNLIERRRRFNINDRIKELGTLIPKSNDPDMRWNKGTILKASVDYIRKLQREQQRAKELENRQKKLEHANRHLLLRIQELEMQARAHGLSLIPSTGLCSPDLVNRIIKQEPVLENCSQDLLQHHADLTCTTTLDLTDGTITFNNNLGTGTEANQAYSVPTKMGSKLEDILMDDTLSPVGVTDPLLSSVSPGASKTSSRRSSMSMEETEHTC
FBW7 act – activators of human E3 ligase FBW7; Q969H0; 650,000 tested, 0.13% active; normalized activity (activation), % at 26.1 µM; AlphaScreen FBW7–phospho-cyclin E peptide binding, activator screen; in the data active means normalized activity above about 1.9%;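 further: purified mutant Fbw7 with reduced substrate affinity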
GPR151 confirm – human GPR151 activation, confirmation screen; shares compounds with GPR151 activ; GPR151 PathHunter beta-arrestin cells, luminescence, 90 min; % of EA-reagent control over plate median; activation, % at 11.2 µM; 6,700 tested, under 10 active;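 active means mean percent activation across replicates above the confirmation screen cutoff of 4.91%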
GPR119 counter – GPR119 activation, counter-screen for GPR151 activators. GPR119 PathHunter beta-arrestin cells, luminescence, 90 min; 0 = compound-well median, 100 = enzyme-acceptor control. AID 1508611. 6,700 tested, 0.3% active. activation, % at 11.2 µM. shares compounds with GPR151 activ;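 active means mean percent activation in the counterscreen above 29.09%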;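 further: counterscreen on off-target GPR119 to flag nonselective hits from the GPR151 activator screen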
Each line names hits and unclear results; the compound was inactive in the other large screens (follow-up assays come after a bar, where shown); ! = not active in a repeat. Rows were chosen to be rich in hits. Some 3.4% of all compounds tested hit in one or more screens of this group.

CCOc1cc2c(cc1OCC)C(c1ccc(OCC(=O)O)c(OC)c1)NCC2 (stereo not given)	none
COc1ccc(-c2cc(C(=O)Nc3cnn(Cc4ccc(F)cc4)c3)no2)cc1OC	GPR151 activ 9.9 | GPR151 confirm inactive | GPR119 counter inactive
CC1(C)c2ssc(=S)c2-c2ccccc2N1C(=O)CN1C(=O)C2CCCCC2C1=O (stereo not given)	none
Nc1nc(SCc2cn3cc(Br)ccc3n2)n[nH]1	GPR151 activ 7.6 | GPR151 confirm inactive | GPR119 counter inactive
CC(NC(=O)CC1S/C(=N/N=C/c2ccco2)NC1=O)C(=O)O (stereo not given)	GPR151 activ 5.7 | GPR151 confirm inactive | GPR119 counter inactive
NS(=O)(=O)c1ccc(CCNC(=O)CN2C(=O)C3C4C=CC(C4)C3C2=O)cc1 (stereo not given)	GPR151 activ 8.1 | GPR151 confirm inactive | GPR119 counter inactive
Cc1nc(SCC(=O)NC(=O)NCc2ccco2)c2c(-c3cccs3)csc2n1	GPR151 activ 5.0 | GPR151 confirm inactive | GPR119 counter inactive
Cc1sc2ccccc2[n+]1CCO	none
COc1ccc(CNC(=O)CCCn2cccc2)cc1	GPR151 activ 8.2 | GPR151 confirm inactive | GPR119 counter inactive
COc1ccc(-c2cc(C(F)(F)F)n3nc(C(=O)NCc4cccs4)cc3n2)cc1OC	GPR151 activ 7.2 | GPR151 confirm inactive | GPR119 counter inactive
CN1CCN(C(c2ccccc2)c2ccc(Cl)cc2)CC1 (stereo not given)	GPR151 activ 6.4! | GPR151 confirm inactive | GPR119 counter inactive
Cc1cccc2c1CC(C)(C)NC2=S	none
C/C(=N\NC(=O)c1ccncc1)c1ccccc1C(=O)O	none
CCOC(=O)/C(C#N)=C/Nc1ccccc1NS(=O)(=O)c1ccc(C)c(C)c1	GPR151 activ 5.5 | GPR151 confirm inactive | GPR119 counter inactive
O=c1c2ccccc2nc(/C=C/c2ccc([N+](=O)[O-])cc2)n1Cc1ccccc1	none
C/C=C/c1ccc(OCCCNC)c(OC)c1	GPR151 activ 6.1 | GPR151 confirm inactive | GPR119 counter inactive
CCOC(=O)C1=C(C)N=c2s/c(=C\c3ccco3)c(=O)n2C1c1cccs1 (stereo not given)	GPR151 activ 7.5 | GPR151 confirm inactive | GPR119 counter inactive
O=C(N/N=C/c1ccccc1)c1ccccc1[N+](=O)[O-]	none
CC(C)c1nc(C(=O)N2CCCC(N3CCOCC3)C2)cs1 (stereo not given)	GPR151 activ 6.7 | GPR151 confirm inactive | GPR119 counter inactive
COc1ccccc1/C=C/C(=O)NCc1ccco1	GPR151 activ 8.9 | GPR151 confirm inactive | GPR119 counter inactive
O=C(CS(=O)CC(=O)Nc1ccc2c(c1)OCCO2)Nc1ccc(Cl)cc1 (stereo not given)	GPR151 activ 6.7 | GPR151 confirm inactive | GPR119 counter inactive
CCOC(=O)C1CCC(CN(Cc2ccc(OC)cc2)S(=O)(=O)c2ccc(F)c(C(=O)Nc3c(C)cccc3CC)c2)CC1 (stereo not given)	none
Cc1nn(C)c(C)c1-c1nccc(NCc2nc3ccccc3[nH]2)n1	GPR151 activ 5.9 | GPR151 confirm inactive | GPR119 counter inactive
CCOC(=O)CN1C(=O)C2(OCCCO2)c2cc(C)ccc21	GPR151 activ 5.7 | GPR151 confirm inactive | GPR119 counter inactive
CCn1c(CN2CCOCC2)c(-c2ccccc2)c2cc([N+](=O)[O-])ccc21	none
CC(C)N(C)Cc1nnnn1CC(=O)N1CCN(c2ccccc2O)CC1	GPR151 activ 5.0 | GPR151 confirm inactive | GPR119 counter inactive
Cc1ccc(-c2noc(CN(C(=O)CCN3C(=O)c4ccccc4C3=O)C(C)C)n2)cc1	GPR151 activ 5.1 | GPR151 confirm inactive | GPR119 counter inactive
Cc1ccnc(NC(=O)C2(c3cccs3)CCOCC2)c1	GPR151 activ 5.3 | GPR151 confirm inactive | GPR119 counter inactive
Cc1ccc(/C=C2\SC(=S)N(CCCC(=O)N3CCOCC3)C2=O)cc1	none
CCOC(=O)COc1ccc2ccccc2c1/C=N/n1c(C)nc2ccccc2c1=O	GPR151 activ 5.0 | GPR151 confirm inactive | GPR119 counter inactive
CNC(=O)[C@@H]1C[C@H](NCc2ccc3ccccc3c2)CN1C/C=C/c1ccccc1	none
C=CCC1C=CCC(CC=C)N1C(=O)c1ccccc1[N+](=O)[O-] (stereo not given)	GPR151 activ 9.2 | GPR151 confirm inactive | GPR119 counter inactive
O=C(N/N=C/c1ccncc1)c1cc(-c2ccc(Br)cc2)n[nH]1	GPR151 activ 5.8 | GPR151 confirm inactive | GPR119 counter inactive
O=[N+]([O-])c1ccc(CSc2nnc(Cc3ccccc3)o2)cc1	none
CC1CC(C)CN(C2CCN(C(=O)c3cccs3)CC2)C1 (stereo not given)	none
CCCC(C)NC(=O)COc1ccccc1OC (stereo not given)	none
O=C1CCCN1CCCNc1nc(N2CCN(c3ccccn3)CC2)nc2c1ncn2CCN1CCCC1=O	none
CCC1CCCCN1S(=O)(=O)c1cc(OC)c(Cl)cc1OC (stereo not given)	GPR151 activ 5.6 | GPR151 confirm inactive | GPR119 counter inactive
COC(=O)c1ccc2c(=O)n(CCc3ccc(S(N)(=O)=O)cc3)c(SCc3c(F)cccc3F)nc2c1	GPR151 activ 16 | GPR151 confirm inactive | GPR119 counter inactive
CCOc1ccc(/C(C)=N/NC(=O)CN2CCOCC2)cc1	none
O=C(Nc1ccc(I)cc1)Nc1ccc2c(c1)OCO2	GPR151 activ 5.8 | GPR151 confirm inactive | GPR119 counter inactive
COc1ccc(C(=O)/C=C/c2ccccc2[N+](=O)[O-])c(OC)c1	none
N#CC1=C(N)Oc2n[nH]c(-c3ccccc3)c2C1c1ccc(Cl)c([N+](=O)[O-])c1 (stereo not given)	GPR151 activ 6.1 | GPR151 confirm inactive | GPR119 counter inactive
C=CCOc1ccc(/C=C2/C(=O)ON=C2C)cc1Br	none
O=C1c2ccc([N+](=O)[O-])cc2C(=O)N1c1c[nH]c(=O)[nH]c1=O	GPR151 activ 5.1 | GPR151 confirm inactive | GPR119 counter inactive
COC(=O)C1(C(=O)OC)C(C)(C)C1(C(=O)OC)C(=O)OC	none
Cc1cccc(N(CC(=O)NC(C)C)C(=O)c2ccc(N3CCCC3)nc2)c1C	none
Cc1cccc(C2c3[nH]c4ccccc4c3CCN2C(=O)c2cnsn2)n1 (stereo not given)	none
O=c1c2ccccc2c2ccccc2c(=O)n1-c1ccc(OC(F)(F)F)cc1	GPR151 activ 5.1 | GPR151 confirm inactive | GPR119 counter inactive
O=C(c1ccc(Cl)cc1)c1cc(NC(=O)c2cc(Br)cc(Br)c2O)ccc1Oc1ccc(Cl)cc1	GPR151 activ 9.6 | GPR151 confirm inactive | GPR119 counter inactive
CC(=O)Nc1ccc(NC(=O)c2cccc(-c3csc4ccccc34)c2)cc1	none
O=C(Cc1ccc(F)cc1)Nc1ccc2c(c1)CN(C(=O)C1CC1)CC2	none
Cn1cccc1CN1CCN(C(=O)c2ccc(-c3ccccc3)cc2)CC1	none

Source: PubChem BioAssay
